# Source: PubChem
# ATXN viability: reduces viability in counter-screen for ATXN expression inhibitors; S2 cells (HEK-293 line with an ATXN2-luciferase reporter) viability, CellTiter-Fluor protease fluorescence, 24 h; Potency, µM (top dose mostly 56.7 µM), usual class: cytotoxic; 0.49% of 400,000 active; AID 651635; note: potency is the fitted concentration of half-maximal effect; nearly all actives have a fitted effect of over 40% in size
# HepG2 tox: kills HepG2 cells in TGF-b inhibitor counter-screen | HepG2 CAGA-GFP viability, ATP luminescence, 18 h | Potency, µM (titrated, usually from 46.1 µM), for inactives: at the top dose activity change, negative = cytotoxicity, most hits filed as cytotoxic | 0.76% of 410,000 active; note: potency is the fitted concentration of half-maximal effect
#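 HepG2 CAGA-GFP cells (1000/well, DMEM with 1% FBS) received compound, then TGF-beta at 500 pg/mL final, and were incubated 18 hours at 37 degrees C. Viability was read by CellTiter-Glo luminescence. Media-only wells were set as complete cell-killing and DMSO as no toxicity.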
# D3 antag: D3 dopamine receptor (human) antagonism | P35462 | D3R cells, DiscoveRx beta-arrestin luminescence, antagonist mode; hits give low values | max response, negative = inhibition, % | 2.5% of 360,000 active | AID 652054; in the data active = max response below about -50%; inconclusive = no clear call, values can overlap the other calls; note: % is set by controls: 0 for no effect and ±100 for the full control effect
# Target sequence (P35462 whole entry, looked up): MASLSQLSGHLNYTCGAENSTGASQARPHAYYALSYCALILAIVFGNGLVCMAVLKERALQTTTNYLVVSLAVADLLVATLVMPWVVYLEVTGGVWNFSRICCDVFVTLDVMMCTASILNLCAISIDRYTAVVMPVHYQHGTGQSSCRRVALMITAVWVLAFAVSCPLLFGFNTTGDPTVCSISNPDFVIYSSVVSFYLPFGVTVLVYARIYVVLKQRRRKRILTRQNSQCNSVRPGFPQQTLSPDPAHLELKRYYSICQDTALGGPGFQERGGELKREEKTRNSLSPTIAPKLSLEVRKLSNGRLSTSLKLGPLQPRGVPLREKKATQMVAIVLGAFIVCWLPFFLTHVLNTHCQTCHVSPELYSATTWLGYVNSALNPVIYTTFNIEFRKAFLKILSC
#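 Cells expressing the human receptor were seeded at 1500 cells/well, incubated overnight at 37 degrees C in 5% CO2, then exposed to library compounds with dopamine controls for 90 minutes at 37 degrees C before luminescent detection.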
# TGFb inhibitor: TGF-b pathway inhibition; HepG2 CAGA-GFP TGF-b/SMAD3 reporter, GFP fluorescence, 18 h; TGF-beta stimulated, 500 pg/mL final; Potency, µM (titrated, usually from 46.1 µM), inactives show at the top dose activity, negative = inhibition, usual class: inhibitors; 1.2% of 410,000 active; AID 588855; note: potency is the fitted concentration of half-maximal effect; % is set by controls: 0 for no effect and ±100 for the full control effect; nearly all actives have a fitted effect of over 65% in size
#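 Read-out: total well GFP (ex488/em500-530) summed from mean per-cell fluorescence. Cells: HEPG2 CAGA-GFP, 1% FBS DMEM, 18 h at 37 degrees C with 500 pg/mL final TGF-beta. Unstimulated wells served as the full-inhibition control; stimulated DMSO wells = 0%.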
# ATXN2 expr inh: reduces ATXN2 reporter expression in HEK-293 cells. HEK-293 ATXN2-luciferase reporter, luminescence, 24 h. 0.72% of 360,000 active. Potency, µM (top dose mostly 57 µM), for the others: top-dose activity change, negative = inhibition, hits mostly inhibitors; note: potency is the fitted concentration of half-maximal effect; % is set by controls: 0 for no effect and ±100 for the full control effect; nearly all actives have a fitted effect of over 55% in size
#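 qHTS (up to 57 uM final) was run with 24 h compound exposure of reporter cells at 37 °C. Each well was multiplexed: SteadyGlo luminescence measured ATXN2-luciferase expression after a fluorogenic Gly-Phe-AFC viability readout (25 uM final).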
# DRD3 agonist: activates the human D3 dopamine receptor; P35462; 0.58% of 410,000 active; D3R DiscoveRx beta-arrestin cells, luminescence, 90 min; AID 652048; max activation, %; in the data active = max activation above about 30%; note: 0% is about no effect
#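 Agonist mode: compounds and dopamine controls were applied to plated cells for 90 min at 37 degrees C after an overnight attachment at 1500 cells/well. Luminescent read-out followed 30 - 60 minutes at room temperature with DiscoveRx detection reagent.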
# Starred values were filed as active, the others as inactive; i = inactive; ? = inconclusive; . = no result shown. In the library only some 4.8% were active in any assay of this set; here they are far more common. Unless noted, calls come from the whole dose curve; as a rule, active = well fitted curve in the direction sought with a large enough effect; inconclusive = small, poorly fitted or top-dose-only effect, or another doubt; inactive = no such curve, though single readings can be large; an effect the other way counts as inactive or inconclusive.
SMILES,ATXN viability,HepG2 tox,D3 antag,TGFb inhibitor,ATXN2 expr inh,DRD3 agonist
COc1cc(N)c(Cl)cc1C(=O)NC1CCN(Cc2ccccc2)CC1,?,1%,-108*,34%,?,-96
CCOC(=O)N1CCC(Nc2c(Nc3ccc(C)c(C)c3)c(=O)c2=O)CC1,i,-18%,-71*,8%,9%,-68
COc1ccc(N=Nc2cc(-c3ccccc3)ccc2O)cc1,i,-19%,9,-17%,6%,1
Cc1ccc(S(=O)(=O)C2CS(=O)(=O)CC2O)cc1 (stereo not given),i,-4%,18,?,-8%,0
Cc1cc(Cl)ccc1OCC(=O)NCC1Cc2cc(-c3cnccn3)ccc2O1 (stereo not given),i,.,.,.,.,.
COc1ccc(OC)c(CCNC(=O)c2cnn(-c3ccccc3Cl)c2C2CCN(C(=O)OC(C)(C)C)CC2)c1,.,-18%,.,10µM*,.,4
COc1ccc(F)cc1-c1cc(C(=O)Nc2ccc(C)c(NS(C)(=O)=O)c2)[nH]n1,3.5µM*,-28%,-8,37%,25µM*,-18
O=C(Nc1ccc(N2CCN(C(=O)c3cccs3)CC2)c(Cl)c1)c1cccnc1,i,-21%,31,-9%,22µM*,-10
CCCc1c(-c2cccc(Cl)c2)ncn1Cc1cccc(-c2ccccc2)c1,.,.,-19,.,.,52*
N#CCCn1cc(C(=O)Nc2ccc([N+](=O)[O-])cc2)c(-c2cc3ccccc3o2)n1,25µM*,-42%,-13,?,.,-4
O=c1nc(-c2ccccc2)c2cc(SC(F)F)ccc2[nH]1,i,4%,3,18%,0%,36*
Cc1oc(-c2ccccc2F)nc1CN1CCC(C(=O)NCCc2ccccc2)CC1,i,-20%,.,-9%,-19%,-8
Cc1ccc(-c2nc(CS(=O)CC(=O)NCCN3CCCCCC3)c(C)o2)cc1 (stereo not given),.,-65%,-2,13µM*,.,2
O=C(NCC(c1cccnc1)N1CCN(Cc2ccccc2)CC1)C(=O)Nc1cccc(F)c1 (stereo not given),i,-36%,.,1%,32%,-15
O=C(Nc1ccccc1Cl)N1CCCN(c2nc(-c3ccccc3)ns2)CC1,i,-58%,9,?,?,-14
Fc1ccc(-c2csc3ncnc(N4CCN(Cc5ccccc5)CC4)c23)cc1,?,9%,-18,-3%,-2%,-6
C=CCSc1nc2ccccc2n2cnnc12,.,-24%,7,-1%,.,0
CC(C)(C)n1ncc2c(=O)n(Cc3ccccc3C(F)(F)F)cnc21,.,-3%,.,6%,.,.
Cc1ccc(S(=O)(=O)C(CNC(=O)C(=O)NCCc2ccc(Cl)cc2)c2cccs2)cc1 (stereo not given),i,-17%,.,-26%,5%,7
Cc1ccc(-n2ncc(C(=O)NCCCN3CCN(C)CC3)c2C2CCN(C(=O)OC(C)(C)C)CC2)cc1,.,-1%,.,0%,.,2
C[C@H](NC(=O)c1ccccc1Cl)C(=O)OCC(=O)NNC(=O)c1cccs1,i,1%,-55*,-4%,-7%,-15
COc1ccc(-c2[nH]ncc2CN(C)CCN2CCOCC2)cc1F,?,-3%,2,8%,-31%,-6
CC1(NC(=O)CC(c2ccccc2)(c2ccccc2)c2ccccc2)CCN(CCCc2ccccc2)C1=O (stereo not given),?,-21%,-6,8.9µM*,-13%,0
Cc1cccc(N2CCn3c2nc2c3c(=O)n(C/C=C/c3ccccc3)c(=O)n2C)c1,.,-19%,.,-7%,.,8
COc1ccc(-c2nc(NC(=O)c3cc(C(C)(C)C)nn3C)sc2C)cc1,i,-3%,11,?,-23%,40*
SMILES,ATXN viability,HepG2 tox,D3 antag,TGFb inhibitor,ATXN2 expr inh,DRD3 agonist
O=[N+]([O-])c1ccccc1-c1ccc(CN2CCN(c3ccccc3)CC2)o1,i,-21%,-58*,-18%,-1%,0
COc1cc(OC)c(N(C)C(=O)C2CCCN(c3ncnc4c3nc3n4CCCCC3)C2)cc1Cl (stereo not given),i,-32%,.,?,-9%,-11
CCCCOC(=O)c1ccc(NS(=O)(=O)c2c(C)nc3scc(C)n3c2=O)cc1,i,-29%,.,11µM*,-8%,36*
CC(C)CCNC(=O)c1ccc2c(c1)N(Cc1ccccc1F)C(=O)c1ccccc1S2=O (stereo not given),i,-2%,.,-3%,4%,3
C1=CCOCc2cc(ccc2OCCN2CCCC2)Nc2nccc(n2)-c2cccc(c2)OCC1,.,.,.,.,15µM*,.
C=CCC[C@@H](Cc1ccc(F)cc1)C(=O)OC[C@@H]1CCCN1C(=O)[C@@H](CC=C)CC(=O)N(CCO)Cc1ccccc1,?,13µM*,?,?,?,-10
CC(CNC(=O)c1ccc2nc(CCc3ccccc3)oc2c1)c1ccccc1 (stereo not given),.,-4%,.,10%,.,-14
O=C1C2CCCCN2C(=O)N1CCCCN1CCN(c2ccc([N+](=O)[O-])cc2)CC1 (stereo not given),?,-9%,-18,5%,-13%,-11
O=C(NCc1ccc2c(c1)OCO2)c1c(-c2ccccc2)sc2ccccc12,i,-29%,47,?,49%,67*
Cc1ccccc1CS(=O)(=O)Cc1ccc(C(=O)NCCc2ccc(Cl)cc2)o1,.,-19%,.,14µM*,.,2
O=C(c1ccc(C(F)(F)F)cc1)C1CCCN(Cc2cccn2-c2ncccn2)C1 (stereo not given),i,-23%,-9,-17%,?,-4
CC(=O)c1c(C)n([O-])c2cc(C)ccc2[n+]1=O,i,0%,-51*,9%,-2%,-3
Cc1ccc(OCCN2C(=O)C(=O)c3cc(C)ccc32)cc1,?,-2%,?,7%,-3%,-11
CCOC(=O)N1CCN(C2=C(NS(=O)(=O)c3ccc(C)cc3)C(=O)c3ccccc3C2=O)CC1,32µM*,-98%,?,22µM*,.,-5
CCCCCCc1cc2cc(S(=O)(=O)c3ccc(F)c(Cl)c3)c(=O)oc2cc1O,.,-47%,30,-47%,?,69*
Cc1ccc(S(=O)(=O)c2nnn3c2nc(N2CCC(C)CC2)c2cc(Cl)ccc23)cc1C,i,1%,.,0%,8%,8
COC(=O)C1=C(C(=O)OC)[C@@H]2N(C)c3ccccc3[C@@]23C[C@@H](CO)N(C(=O)C2CCC2)C3=N1,?,3%,-53*,9%,-6%,-20
COc1cccc(-c2nnc(SCC(=O)N3CCCc4ccccc43)o2)c1,?,1%,-52*,3%,-16%,1
